The sample as a whole holds a higher share of hits than the screen did.
Pf Dd2 inh: qHTS Primary assay for Inhibitors of Plasmodium falciparum Dd2 growth in vitro. P. falciparum Dd2 growth, SYBR Green, 72 h. Potency, µM (series often up to 28.9 µM), for the others: at the highest dose activity, negative = inhibition, actives largely listed as inhibitors. 4.3% of 120,000 active. AID 1347417, 2020; active = well fitted inhibition curve with a large enough effect;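 note: plate controls were DMSO vehicle for no effect and reference drug for full effect; nearly all actives have a fitted effect of over 65% in size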
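Readout: SYBR Green fluorescence, 485 nm excitation, 535 nm emission, after ~16 h lysis at 37C. Before that, Dd2-infected red cells (2.5% hematocrit) grew 72 h with compound, 29 uM top final concentration.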
* hit, by the source's call; i = inactive; [ ] = another dose, or the depositor's remark. Potency is the fitted concentration of half-maximal effect.

SMILES	Pf Dd2 inh
O=C(NC1CCS(=O)(=O)C1)C1CCCCC(=O)N1Cc1ccccc1 (stereo unspecified)	20%
CN(C)C(=O)c1c[nH]c2cccnc12	14%[44.1 µM]
COC(=O)[C@@H]1Cc2ncn(Cc3ccc(Cl)cc3)c2CN1Cc1cccc(C#N)c1	11µM*
COC[C@@H]1CN(C(=O)c2occc2C)C[C@H]1c1ccncc1	4%
COc1cccc(Nc2ccc3c(n2)C(C)(C(=O)NCc2ccco2)CN(C)C3)c1 (stereo unspecified)	-16%[44.1 µM]
Fc1ccc(CN2CC[C@H](c3nnc(-c4ccc(Cl)cc4)o3)C2)cc1	i
CN(C)c1cccc(C(=O)Nc2ccc(-c3nnc4n3CCCC4)cc2)c1	-8%
O=C1CC(c2ccccc2)N(C(=O)CNS(=O)(=O)c2ccc3c(c2)OCCO3)CCCCCN1 (stereo unspecified)	i
CCc1nc(-c2c3n(c(=O)n(CC(=O)Nc4cc(C)ccc4C)c2=O)CCCCC3)no1	i
CCOC(=O)c1ccc(N2C(=O)c3[nH]nc(-c4ccc(OCC)cc4)c3C2c2cccs2)cc1 (stereo unspecified)	2.8µM*
COc1ccccc1CCN1Cc2cc(NC(=O)Cc3cccs3)ccc2OC(C)C1=O (stereo unspecified)	11µM*
CCN(Cc1nccn1C)C(=O)c1cc(-c2cnc(N)nc2)nc2c(C)cccc12	-20%
COc1ccc(Nc2nnc(-c3ccc(C)c(S(=O)(=O)N4CCN(C)CC4)c3)c3ccccc23)cc1	8.9µM*
O=C(CCc1cnccn1)N1CCOC(CCCc2ccccc2)C1 (stereo unspecified)	-5%
Cc1ccc(-c2nnc(Nc3ccc(F)cc3)c3ccccc23)cc1S(=O)(=O)NC(C)C	11µM*
CC(C)(C)CN1CCC2(Cc3ccccc3CNC2=O)C1 (stereo unspecified)	-25%[44.1 µM]
O=[S+]1([O-])NC2(CCN(CC3CCCCC3)C2)CNc2ccccc21 (stereo unspecified)	-11%
COc1ccc(CN2C[C@H]3CN(Cc4ccc(OC(F)(F)F)cc4)CCN3C2=O)cc1	i
O=C1COCC2(CN1)CN(c1ccc(Oc3ccccc3)cc1)C2	i
COc1cccc(CN2CCOC3(CCN([S+](=O)([O-])c4c(C)noc4C)CC3)C2=O)c1	-12%
COc1ccc(CNC(=O)c2cc(-c3ccc(Br)s3)nc3ccccc23)cc1	232%[5.79 µM]
CCNC(=O)c1n[nH]c2c1CN(C(=O)c1cccc(Cl)c1)CC2	i
O=C([C@H](O)c1ccccc1)N1CCc2onc(-c3cccc4ccccc34)c2C1	i
Cc1ccccc1C(=O)N1CCC(c2nc3ccccc3s2)CC1	1.3µM*
O=C1CCCN1CCCN1C(=O)[C@H]2CN(Cc3ccccc3Cl)C[C@H]2C1=O	i
SMILES	Pf Dd2 inh
COCC(=O)NC1CCC12CCN(S(=O)(=O)c1cn(C)cn1)CC2 (stereo unspecified)	-25%
COC(=O)[C@@H]1Cc2ncn(C)c2CN1C(=O)c1ccc(OC)cc1	14%[44.1 µM]
Cc1noc([C@@H]2CN(Cc3ccncc3)C[C@H]2CO)n1	14%
Cc1cccc(N2C(=O)N(Cc3cc(=O)n4ccccc4n3)c3ccccc3S2(=O)=O)c1	i
O=C(Cn1nc2c(cc1=O)CCCC2)NCCN1CCOCC1	0%
CC(=O)N1CCN([C@H]2[C@@H]3OC[C@@H](O3)[C@@H](NCc3ccc4c(c3)OCO4)[C@@H]2O)CC1	-3%[44.1 µM]
CCC(CC)C(=O)NC[C@@H]1C=C(C)[C@H](Cc2nc3ccc(F)cc3[nH]2)C[C@H]1C(C)C	i
CC(=O)NCCC(=O)N1CCOc2c(O)cc(-c3cccc(Cl)c3)cc2C1	i
OCc1cccc(-c2ccc3ncc(Nc4ccccc4Cl)n3n2)c1	4µM*
NCc1ccccc1Oc1ccc(F)c(Cl)c1	11µM*
CC(=O)NC1(C)CCN(Cc2ccccc2-c2cccc(C(C)=O)c2)C1 (stereo unspecified)	i
Cc1ccccc1CN1CCc2nc(N3CCN(c4ncccn4)CC3)ncc2C1	8.9µM*
COc1ccccc1CN1CC[C@H](c2nnc(Cc3c[nH]c4ccccc34)o2)C1	i
CCn1cc(CN2CC(Oc3ccc(-c4noc(-c5ccncc5)n4)cc3)C2)cn1	1.8µM*
CN1C(=O)C(c2ccccc2)CC12CCN(C(=O)CO)CC2 (stereo unspecified)	-4%
COc1ccc(Cn2cc(C(=O)c3ccc(C)c(C)c3)c(=O)c3ccccc32)cc1	11µM*
Cc1ccc(-c2c(C(=O)NCc3ccc(F)cc3)oc(=O)c3ccccc23)cc1	15%
O=C(O)[C@@H]1CN(Cc2ccccc2)C[C@@H]1C(=O)N1CCN(c2ccccn2)CC1	-8%
COc1ccc2[nH]c3c(c2c1)CCNC31CCN(C(=O)COc2ccc(F)cc2)CC1	i
Fc1ccc(-c2nc(Nc3cccc(C(F)(F)F)c3)nc3c2COc2ccccc2-3)cc1	10µM*
CN(CC(=O)N1CCC(CCOc2ccccc2F)C1)S(=O)(=O)c1ccc2c(c1)oc(=O)n2C (stereo unspecified)	-22%
Cc1nc2scc(CC(=O)NCCC(C)C)n2c(=O)c1-c1cc(C)n(-c2ccc(F)cc2)n1	i
CCOC(=O)c1ccc(NC(=O)c2c(NCc3cc(OC)c(OC)cc3OC)sc3c2CCCC3)cc1	13µM*
Cc1ccc(C)c(N2CCN(c3nc4ccc(C(=O)c5ccccc5)cc4n4cnnc34)CC2)c1	-11%
Cn1cccc1CN1CCCN(S(=O)(=O)c2ccccc2)CCC(=O)NCC1	-28%
SMILES	Pf Dd2 inh
COc1ccc(-c2nc(-c3ccccc3)c(-c3ccc(F)cc3)[nH]2)c(OC)c1C	11µM*
CCOC(=O)c1cc(S(=O)(=O)NCc2ccc(F)cc2)[nH]n1	i
Cc1ccc(CNCc2c(C(=O)O)n(Cc3ccccc3C)c3cc(C)ccc23)cc1	3.2µM*
CCC(=O)N1CCN(c2nc3c(s2)CC(C(=O)O)CC3)CC1 (stereo unspecified)	-21%
COCCCNC(=O)C(NC(=O)c1ccccc1)C1CCN(C(=O)c2ccccc2F)CC1 (stereo unspecified)	6%
Cc1ccc(NCc2cccn2-c2nnc(N3CCC(C(=O)NC(C)C)CC3)s2)cc1	i
OCCc1cc(CC2(N(CC3CC3)CC3CC3)COC2)no1	9%[44.1 µM]
Cc1cc(N2CCN(c3cccc(C(F)(F)F)c3)CC2)n2nc(-c3ccccc3C)nc2n1	11µM*
Cc1cccc(-c2nc3cnccn3c2NCCC(=O)NCc2ccc(F)c(Cl)c2)c1	i
O=c1ccc(CN2CCN(c3ccccc3F)CC2)cn1CC1CC1	-10%
CCOCC(=O)N1CCCn2ccnc2C1C(C)C (stereo unspecified)	-6%
COc1ccc(CCNc2nc(SCc3ccccc3Cl)nc3ccccc23)cc1OC	3.5µM*
CN(C)[C@H]1C[C@@H](Cc2cc(COc3ccccc3)on2)C1(C)C	i
CN1c2cc(C(=O)Nc3cccc(F)c3)ccc2C(=O)N2CCCCC21 (stereo unspecified)	-11%
CNC(=O)N1C[C@@H](CN(C)C)[C@H](NS(=O)(=O)c2cc(F)ccc2C)C1	-9%
Cn1c2ccccc2c2cnn(CC(=O)NCc3ccc(Cl)cc3)c(=O)c21	22%
